Records with an inconclusive call do not appear. Calls of active or inactive are those of the source. Unless noted, calls come from the whole dose curve; as a rule, active = well fitted curve in the direction sought with a large enough effect in the repeat runs; inconclusive = weak or mixed curves; inactive = no such curve, though single readings can be large; an effect the other way counts as inactive or inconclusive.
Legend:
[1] = test system: thyroid hormone receptor (rat, GH3 cells); assay: qHTS assay to identify small molecule agonists of the thyroid receptor (TR) signaling pathway (AID 743066; calls by dose curve); conditions: GH3.TRE-Luc cells, TR agonist luciferase, 24 h; series mostly up to 83.9 µM
[2] = qHTS assay to identify small molecule antagonists of the estrogen receptor alpha (ER-alpha) signaling pathway - cell viability counter screen (AID 743074; calls by dose curve;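 note: HEK293 cells carrying ER-alpha-UAS-bla reporter stimulated with 17beta-estradiol; nearly all actives have a fitted effect of over 45% in size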); conditions: ERalpha-bla HEK293 viability, CellTiter-Glo luminescence, 18 h; series mostly up to 69.4 µM
[3] = qHTS assay to identify small molecule antagonists of the estrogen receptor alpha (ER-alpha) signaling pathway using the BG1 cell line - cell viability counter screen (AID 743081); conditions: BG1Luc4E2 viability, CellTiter-Fluor, 22 h; series mostly up to 70.3 µM;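 note: compound given together with 17beta-estradiol as the ER stimulus; nearly all actives have a fitted effect of over 45% in size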
Aromatase (Homo sapiens) = Aromatase (Homo sapiens) (UniProt P11511); assay: qHTS assay to identify aromatase inhibitors (AID 743083); conditions: MCF-7 aro ERE, testosterone-driven ERE luciferase, 24 h; series mostly up to 70.3 µM; note: nearly all actives have a fitted effect of over 55% in size
Chain of Aromatase (Homo sapiens) (P11511 whole entry, looked up): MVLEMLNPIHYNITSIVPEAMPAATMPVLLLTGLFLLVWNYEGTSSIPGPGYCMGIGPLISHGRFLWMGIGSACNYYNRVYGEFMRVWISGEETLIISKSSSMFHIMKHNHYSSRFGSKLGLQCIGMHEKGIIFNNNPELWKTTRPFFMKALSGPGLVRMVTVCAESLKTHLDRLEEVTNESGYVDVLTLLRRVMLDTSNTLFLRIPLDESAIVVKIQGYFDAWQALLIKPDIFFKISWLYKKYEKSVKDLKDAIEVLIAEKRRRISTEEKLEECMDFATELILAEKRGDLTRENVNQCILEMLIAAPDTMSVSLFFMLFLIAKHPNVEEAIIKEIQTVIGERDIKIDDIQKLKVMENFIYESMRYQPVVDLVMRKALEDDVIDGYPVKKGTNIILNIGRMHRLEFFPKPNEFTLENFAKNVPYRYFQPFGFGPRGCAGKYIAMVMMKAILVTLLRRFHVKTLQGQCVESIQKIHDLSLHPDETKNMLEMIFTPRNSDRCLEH

[4] = qHTS assay to identify aromatase inhibitors - cell viability counter screen (AID 743084); conditions: MCF-7 aro ERE viability, CellTiter-Fluor, 24 h; series mostly up to 70.3 µM;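 note: cells stimulated with testosterone during compound exposure; nearly all actives have a fitted effect of over 55% in size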
[5] = target: Aryl hydrocarbon receptor (Homo sapiens) (UniProt P35869); assay: qHTS assay to identify small molecule that activate the aryl hydrocarbon receptor (AhR) signaling pathway (AID 743085); conditions: HepG2 AhR-luc (HG2L7.5c1), luciferase, 24 h; series mostly up to 70.3 µM; note: nearly all actives have a fitted effect of over 15% in size; note: potency is the fitted concentration of half-maximal effect;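 for activation: HG2L7.5c1 human HepG2 liver cells with stably integrated DRE-driven firefly reporter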
Chain of Aryl hydrocarbon receptor (Homo sapiens) (P35869 whole entry, looked up): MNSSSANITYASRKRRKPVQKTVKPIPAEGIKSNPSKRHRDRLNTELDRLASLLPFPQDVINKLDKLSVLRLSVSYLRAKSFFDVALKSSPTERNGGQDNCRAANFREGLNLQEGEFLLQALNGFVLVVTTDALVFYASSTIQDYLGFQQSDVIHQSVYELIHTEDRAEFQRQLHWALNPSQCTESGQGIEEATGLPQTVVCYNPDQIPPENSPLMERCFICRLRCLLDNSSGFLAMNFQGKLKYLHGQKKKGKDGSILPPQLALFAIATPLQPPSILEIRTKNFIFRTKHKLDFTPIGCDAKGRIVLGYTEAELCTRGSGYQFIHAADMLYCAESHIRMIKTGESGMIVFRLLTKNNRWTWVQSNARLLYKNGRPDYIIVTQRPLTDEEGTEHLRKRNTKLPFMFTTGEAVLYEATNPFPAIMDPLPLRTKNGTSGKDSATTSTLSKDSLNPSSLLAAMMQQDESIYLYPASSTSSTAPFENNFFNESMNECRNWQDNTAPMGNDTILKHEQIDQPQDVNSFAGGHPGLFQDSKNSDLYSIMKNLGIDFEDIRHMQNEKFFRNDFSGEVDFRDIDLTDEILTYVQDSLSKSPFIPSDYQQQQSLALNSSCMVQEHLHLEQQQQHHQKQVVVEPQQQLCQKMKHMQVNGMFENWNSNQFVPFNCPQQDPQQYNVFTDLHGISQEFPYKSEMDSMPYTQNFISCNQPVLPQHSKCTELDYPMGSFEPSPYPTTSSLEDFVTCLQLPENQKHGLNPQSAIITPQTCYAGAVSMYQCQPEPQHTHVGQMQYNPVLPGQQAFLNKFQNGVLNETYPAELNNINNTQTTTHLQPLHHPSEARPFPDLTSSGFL
Outline: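 HepG2 cells (HG2L7.5c1) stably carrying a firefly luciferase reporter driven by 20 dioxin responsive elements were exposed to compound for 24 h at 37C after a 5 h settling period; luminescence rise (ONE-Glo) indicated activation.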

[6] = qHTS assay to identify small molecule that activate the aryl hydrocarbon receptor (AhR) signaling pathway - cell viability counter screen (AID 743086); conditions: HepG2-AhR-luc viability, CellTiter-Fluor, 24 h; series mostly up to 70.3 µM;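 note: HepG2 liver cells carrying the AhR DRE luciferase reporter; nearly all actives have a fitted effect of over 45% in size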
Outline: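 Cytotoxicity counter screen: CellTiter-Fluor signal (30 min, 37 C) in 4000 HepG2 cells/well carrying the DRE-luciferase reporter, following 24 h compound exposure at 37 C.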

[7] = target: Peroxisome proliferator-activated receptor gamma (Homo sapiens) (UniProt P37231); assay: qHTS assay to identify small molecule agonists of the peroxisome proliferator-activated receptor gamma (PPARg) signaling pathway (AID 743094; active = well fitted activation curve with a large enough effect in the signal ratio in the repeat runs, not every such curve was filed as active; the % refers to the signal ratio; note: potency is the fitted concentration of half-maximal effect); conditions: HEK293H PPARg-UAS-bla, beta-lactamase FRET ratio, 17 h; series mostly up to 57 µM
Chain of Peroxisome proliferator-activated receptor gamma (Homo sapiens) (P37231 whole entry, looked up): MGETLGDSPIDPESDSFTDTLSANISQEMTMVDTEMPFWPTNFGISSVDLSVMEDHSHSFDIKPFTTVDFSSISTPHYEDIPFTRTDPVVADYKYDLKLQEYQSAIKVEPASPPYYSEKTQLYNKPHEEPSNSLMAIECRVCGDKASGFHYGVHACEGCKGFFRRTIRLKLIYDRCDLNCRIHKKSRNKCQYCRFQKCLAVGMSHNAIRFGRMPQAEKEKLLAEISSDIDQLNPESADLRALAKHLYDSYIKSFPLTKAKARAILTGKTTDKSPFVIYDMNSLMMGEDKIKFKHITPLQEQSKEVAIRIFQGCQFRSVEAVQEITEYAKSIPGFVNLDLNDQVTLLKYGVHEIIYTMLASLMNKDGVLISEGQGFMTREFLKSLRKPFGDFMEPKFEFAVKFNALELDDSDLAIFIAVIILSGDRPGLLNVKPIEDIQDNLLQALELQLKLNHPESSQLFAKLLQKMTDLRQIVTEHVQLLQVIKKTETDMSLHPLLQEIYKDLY
Outline: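 Cell-based bla reporter, HEK293H background, PPARg-driven UAS. Pre-incubation 5 h, 37C, 5% CO2. Compound 17 h, 37C. Substrate 1 h RT; fluorescence.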

[8] = target: Peroxisome proliferator-activated receptor gamma (Homo sapiens) (UniProt P37231); assay: qHTS assay to identify small molecule antagonists of the peroxisome proliferator-activated receptor gamma (PPARg) signaling pathway (AID 743191; calls by dose curve; note: nearly all actives have a fitted effect of over 30% in size); conditions: HEK293H PPARg-UAS-bla, beta-lactamase ratio, antagonist, 17 h; series mostly up to 62.6 µM
Outline: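 Beta-lactamase reporter under UAS control in HEK293H PPARg-bla cells; compound treatment 17 h at 37C. Read-out: fluorescence intensity after 1 h room-temperature incubation with LiveBLAzer B/G FRET substrate.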

[9] = qHTS assay to identify small molecule antagonists of the peroxisome proliferator-activated receptor gamma (PPARg) signaling pathway - cell viability counter screen (AID 743194); conditions: PPARg-bla HEK293H viability, CellTiter-Glo luminescence, 17 h, co-treated with 50 nM rosiglitazone; series mostly up to 62.6 µM; note: nearly all actives have a fitted effect of over 55% in size
Outline: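 Viability was measured as CellTiter-Glo luminescence in GeneBLAzer PPARg UAS-bla HEK293H cells. These cells had been exposed 17 h at 37 C to compounds together with rosiglitazone at 50 nM final, with the beta-lactamase readout taken in the same wells.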

[10] = qHTS assay for small molecule agonists of the antioxidant response element (ARE) signaling pathway (AID 743202; active = well fitted activation curve with a large enough effect in the signal ratio in the repeat runs, not every such curve was filed as active; the % refers to the signal ratio); conditions: HepG2 ARE-bla reporter, beta-lactamase FRET, 16 h; series mostly up to 73.3 µM
Outline: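 After 16 hours of compound treatment at 37 C, HepG2 cells with a stably integrated ARE-driven beta-lactamase reporter were loaded 2 hours at room temperature with LiveBLAzer B/G FRET substrate and fluorescence intensity measured.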

[11] = qHTS assay for small molecule agonists of the antioxidant response element (ARE) signaling pathway - cell viability counter screen (AID 743203; calls by dose curve; note: nearly all actives have a fitted effect of over 55% in size); conditions: ARE-bla HepG2 viability, CellTiter-Glo luminescence, 16 h; series mostly up to 73.3 µM
Outline: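 Measured in the same wells as the beta-lactamase ARE reporter, this read-out is CellTiter-Glo luminescence from HepG2 ARE-bla cells given compounds for 16 hrs.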

[12] = qHTS assay for small molecule activators of the heat shock response signaling pathway - cell viability counter screen (AID 743209); conditions: HSE-bla HeLa viability, CellTiter-Glo luminescence, 5 h; series mostly up to 62.6 µM; note: nearly all actives have a fitted effect of over 50% in size
Outline: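 Same-well multiplex: after 2.5 h room-temperature incubation with LiveBLAzer B/G substrate and fluorescence reading, CellTiter-Glo reagent was added to HSE-bla HeLa cells that had received compound for 5 h at 37 C; luminescence read after 30 min.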

[13] = qHTS assay for small molecule activators of the heat shock response signaling pathway (AID 743210; active = well fitted activation curve with a large enough effect in the signal ratio in the repeat runs, with a control signal flat, not every such curve was filed as active; the % refers to the signal ratio); conditions: HeLa HSE-bla reporter, beta-lactamase ratio, 5 h; series mostly up to 62.6 µM
Outline: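 Compound exposure lasted 5 h at 37 C in HeLa cells carrying a heat-shock-element-driven beta-lactamase reporter. Read-out: fluorescence intensity after 2.5 h room-temperature loading with LiveBLAzer B/G FRET substrate.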

[14] = qHTS assay to identify small molecule agonists of the peroxisome proliferator-activated receptor delta (PPARd) signaling pathway - cell viability counter screen (AID 743211); conditions: PPARd-bla HEK293H viability, CellTiter-Glo luminescence, 17 h; series mostly up to 62.6 µM; note: nearly all actives have a fitted effect of over 55% in size
Outline: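 PPARd-bla HEK293H cells (UAS-beta-lactamase reporter) were treated with compounds for 17 h at 37 C. Viability was then read in the same wells by CellTiter-Glo luminescence after 30 min at room temperature.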

[15] = target: Peroxisome proliferator-activated receptor delta (Homo sapiens) (UniProt Q03181); assay: qHTS assay to identify small molecule agonists of the peroxisome proliferator-activated receptor delta (PPARd) signaling pathway (AID 743212; calls by dose curve); conditions: HEK293H PPARd-UAS-bla, beta-lactamase FRET ratio, 17 h; series mostly up to 62.6 µM
Chain of Peroxisome proliferator-activated receptor delta (Homo sapiens) (Q03181 whole entry, looked up): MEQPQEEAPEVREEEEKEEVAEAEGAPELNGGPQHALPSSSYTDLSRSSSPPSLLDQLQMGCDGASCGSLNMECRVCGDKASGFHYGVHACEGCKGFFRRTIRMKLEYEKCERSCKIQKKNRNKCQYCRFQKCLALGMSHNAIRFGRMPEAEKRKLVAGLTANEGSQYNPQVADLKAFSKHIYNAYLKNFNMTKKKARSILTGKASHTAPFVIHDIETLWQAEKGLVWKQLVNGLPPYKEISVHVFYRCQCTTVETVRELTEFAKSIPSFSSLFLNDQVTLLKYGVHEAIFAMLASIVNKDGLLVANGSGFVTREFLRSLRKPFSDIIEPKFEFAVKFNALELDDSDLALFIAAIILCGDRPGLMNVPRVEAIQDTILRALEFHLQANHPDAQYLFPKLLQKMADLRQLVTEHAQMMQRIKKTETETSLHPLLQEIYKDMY
Outline: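 Beta-lactamase reporter readout: a ratiometric FRET signal from the LiveBLAzer substrate after 2 h at room temperature. Compound exposure at 37 °C in PPARδ-bla HEK293H cells driven by an upstream activator sequence.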

Measured: Potency

CCC(C)CCCC(C)(C)O (centres undefined)
inactive: all assays above

C=CC(O)CCCCC (centres undefined)
not listed: [8]
inactive: all other assays above

CCCCCCCCC(=O)OCC(C)OC(=O)CCCCCCCC (centres undefined)
not listed: [7] | [8] | [13]
inactive: all other assays above

O=C(Nc1ccc2c(c1)Cc1ccccc1-2)C(F)(F)F
active: [5] 61.1 µM
not listed: [7] | [8] | [10] | [15]
inactive: all other assays above

CC(C)Cc1nccs1
inactive: all assays above

CCCCCCCCCC(C)C=O (centres undefined)
active: [7] 19.5 µM
not listed: [8] | [10] | [11] | [13] | [15]
inactive: all other assays above

CC(C(=O)O)c1ccc2c(c1)Cc1cccnc1O2 (centres undefined)
not listed: [8]
inactive: all other assays above

c1ccc(CN(Cc2ccccc2)Cc2ccccc2)cc1
not listed: [7] | [8] | [9] | [10] | [14] | [15]
inactive: all other assays above

C[C@]12CCC(=O)C=C1[C@@H]1C[C@@H]1[C@H]1[C@@H]3[C@@H]4C[C@@H]4[C@@]4(CCC(=O)O4)[C@@]3(C)CC[C@@H]12
not listed: [7] | [8] | [10] | [14] | [15]
inactive: all other assays above
